# Values joined by “and” are separate entries in the source; they are usually repeats but may differ in a detail not shown here. Identical values can stand only once. Inconclusive results are not listed. Active and inactive are the calls of the source. Unless noted, the call rests on the fitted dose curve; in most records, active means well fitted curve in the direction sought with a large enough effect; inconclusive means small, poorly fitted or top-dose-only effect, or another doubt; inactive means no such curve, though single readings can be large; an effect the other way counts as inactive or inconclusive.
# Tests used:
# [1] = qHTS Assay for Lipid Storage Modulators (AID 1519; calls by dose curve; on activity change, negative = inhibition: on the % scale 0 is the no-effect control and ±100 the full control effect); settings: Drosophila S3 cells, BODIPY lipid droplet/cell ratio, laser cytometry, cells loaded with oleic acid
# Outline: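 Cells seeded at 5,000 per well were treated with compounds over a concentration series and loaded with oleic acid (400 uM, as added). Lipid droplet fluorescence (488 nm excitation, 500-530 nm channel) was read by laser-scanning cytometry and normalized to 20 uM Triacsin C.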
# [2] = Cell Viability - LYMP2-016 (AID 984); settings: LYMP2-016 lymphoblastoid cell viability, qHTS; series mostly up to 92.2 µM;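 further: cells exposed to compound for 24 hours at 37 °C; on the % scale 0 is the no-effect control and ±100 the full control effect; nearly all actives have a fitted effect of over 55% in size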
# Outline: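 qHTS, 1536-well: 2500 LYMP2-016 cells/well, 5 hr 37 C, compound added, 24 hr 37 C, CellTiter-Glo 30 min RT, luminescence. Tetraoctylammonium bromide positive control. AC50 via Hill fit.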
# [3] = Cell Viability - LYMP2-018 (AID 985); settings: LYMP2-018 lymphoblastoid cells, viability (qHTS); series mostly up to 92.2 µM;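 further: compound exposure lasted 24 hr at 37 °C; plate controls were DMSO only for no effect and tetraoctylammonium bromide at 92 µM for full effect; nearly all actives have a fitted effect of over 50% in size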
# Outline: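 Acute cytotoxicity is scored as a concentration-dependent drop in intracellular ATP after 24 hr exposure of the lymphoblastoid line in complete culture medium, measured by luciferase luminescence. Potency is expressed as AC50 from Hill modelling.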
# [4] = Cell Viability - LYMP2-020 (AID 986); settings: series mostly up to 92.2 µM;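 further: cells exposed to compound for 24 h at 37 °C; plate controls were DMSO only for no effect and tetraoctylammonium bromide at 92 µM for full effect; nearly all actives have a fitted effect of over 55% in size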
# Outline: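 Acute cytotoxicity in a human lymphoblastoid line is scored as a concentration-dependent fall in cellular ATP after 24 hr at 37 C in complete medium. The positive control is tetraoctylammonium bromide, and potency is given as Hill-fit AC50.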
# [5] = Cell Viability - LYMP2-022 (AID 987); settings: LYMP2-022 lymphoblastoid cell viability; series mostly up to 92.2 µM;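 further: 0% = DMSO alone and full effect = tetraoctylammonium bromide at 92 µM; nearly all actives have a fitted effect of over 55% in size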
# Outline: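 Acute toxicity in a human lymphoblastoid line is scored as decreased intracellular ATP after 24 hr compound treatment at 37 C. ATP is measured by CellTiter-Glo luminescence; curves are fitted with the Hill equation to give AC50.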
# [6] = Cell Viability - LYMP2-026 (AID 989); settings: LYMP2-026 lymphoblastoid cell viability, qHTS; series mostly up to 92.2 µM;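 further: cells exposed to compound for 24 h at 37 °C; on the % scale 0 is the no-effect control and ±100 the full control effect; nearly all actives have a fitted effect of over 50% in size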
# Outline: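 Concentration-dependent loss of intracellular ATP in human lymphoblastoid cells after 24 hr at 37 C, quantified by luciferase luminescence. AC50 derived from standard Hill equation.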
# [7] = biological target: Alpha-galactosidase A (Homo sapiens) (UniProt P06280); test: Counterscreen for Glucocerebrosidase Inhibitors: qHTS Assay for Human alpha-Galactosidase at pH 4.5 (AID 992); settings: purified enzyme, fluorogenic substrate; series mostly up to 76.9 µM; further: 0% is about no effect
# Alpha-galactosidase A (Homo sapiens), sequence (P06280 whole entry, looked up): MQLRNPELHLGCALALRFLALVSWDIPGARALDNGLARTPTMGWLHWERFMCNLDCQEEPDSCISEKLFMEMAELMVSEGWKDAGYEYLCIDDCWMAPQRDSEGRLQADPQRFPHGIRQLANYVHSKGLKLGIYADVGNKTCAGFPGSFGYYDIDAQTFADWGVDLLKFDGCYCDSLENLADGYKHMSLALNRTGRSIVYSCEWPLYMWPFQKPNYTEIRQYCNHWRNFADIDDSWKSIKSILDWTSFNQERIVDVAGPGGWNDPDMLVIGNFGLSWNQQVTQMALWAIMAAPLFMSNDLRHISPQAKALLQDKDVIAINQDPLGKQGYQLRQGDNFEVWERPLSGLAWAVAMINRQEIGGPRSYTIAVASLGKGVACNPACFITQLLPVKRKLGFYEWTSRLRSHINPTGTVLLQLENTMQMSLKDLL
# Outline: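 Quantitative HTS: compounds tested from 0.7 nM up to 77 uM against 2 nM enzyme with 80 uM 4-MU alpha-D-galactopyranoside. The 20 min room-temperature reaction is stopped with 1M NaOH/1M glycine, pH 10.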
# [8] = Cell Viability - LYMP1-002 - Assay at 40 hr (AID 994); settings: LYMP1-002 lymphoblastoid cell viability; series mostly up to 92.2 µM;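 further: 0% = DMSO only and full inhibition = 92 µM tetraoctylammonium bromide; nearly all actives have a fitted effect of over 60% in size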
# Outline: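 Viability in the human lymphoblastoid line was measured as intracellular ATP via CellTiter-Glo after 40 hr compound exposure. Tetraoctylammonium bromide served as positive control.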
# [9] = biological target: alpha-glucosidase (Oryza sativa, rice) (UniProt Q653V4); test: Counterscreen for Glucocerebrosidase Inhibitors: qHTS Assay for Rice alpha-Glucosidase at pH 5.0 (AID 997); settings: rice alpha-glucosidase enzyme activity; series mostly up to 76.9 µM;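 further: 0% = full activity with enzyme and -100% = basal without enzyme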
# Outline: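 Rice alpha-glucosidase (4 nM final) with 400 uM 4-methylumbelliferyl-alpha-D-glucopyranoside in citrate buffer pH 5.0, 20 min at room temperature, stopped at pH 10; fluorescence 365/440 nm, compounds 0.7 nM–77 uM, AC50 from Hill fits.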
# [10] = Validation of Assay for Modulators of Lamin A Splicing (AID 1459; active means well fitted curve in the direction sought with a large enough effect in the signal ratio; the % refers to the signal ratio;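 further: cells exposed to compound for two days before reading; 0% is about no effect; ratio rise marks activators and ratio drop marks inhibitors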); settings: Lamin A splicing dual RFP/GFP fluorescence reporter; series mostly up to 9.22 µM
# Outline: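 Readout: ratio of GFP (500-530 nm) to RFP (575-640 nm) total object intensity by 488 nm laser-scanning cytometry after 48 hrs. Cells were HeLa S3 clones carrying lamin A-EGFP minigene plus DsRed2 viability reporter; vehicle 0.5% DMSO final.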
# [11] = measured here: cell count channel max response
# [12] = measured here: lipid channel max response
structure (smiles),measurement,setting,value
COc1ccccc1N1CCN(CC(O)COc2cccc3ccccc23)CC1 (stereo not given),"activity change, negative = inhibition",[1]; at 57.5 µM (top of the series),0.0402% (inactive)
same,max response,[1]; [11],-17.8%
same,max response,[1]; [12],-14.9%
CC(C)(Oc1ccc(C2CC2(Cl)Cl)cc1)C(=O)O (stereo not given),"activity change, negative = inhibition",[1]; at 57.5 µM (top of the series),1.98% (inactive)
same,max response,[1]; [11],-18.9%
same,max response,[1]; [12],-26.3%
COc1cc2nc(N(C)CCCNC(=O)C3CCCO3)nc(N)c2cc1OC (stereo not given),"activity change, negative = inhibition",[1]; at 57.5 µM (top of the series),3.93% (inactive)
same,max response,[1]; [11],5.38%
same,max response,[1]; [12],20.8%
NCCS(=O)(=O)O,outcome,[2],inactive
same,outcome,[3],inactive
same,outcome,[4],inactive
same,outcome,[5],inactive
same,outcome,[6],inactive
same,outcome,[7],inactive
same,Potency,[8],inactive
same,outcome,[9],inactive
same,outcome,[10],inactive
same,"activity change, negative = inhibition",[1]; at 57.5 µM (top of the series),4.96% (inactive) and -0.7% (inactive)
same,max response,[1]; [11],-11.2% and -31.9%
same,max response,[1]; [12],15.8% and -31.4%
COc1ccccc1OCC(O)CN1CCN(CC(=O)Nc2c(C)cccc2C)CC1 (stereo not given),outcome,[10],inactive
same,"activity change, negative = inhibition",[1]; at 57.5 µM (top of the series),13.2% (inactive)
same,max response,[1]; [11],8.98%
same,max response,[1]; [12],24.1%
CN(C)c1nc(N(C)C)nc(N(C)C)n1,outcome,[7],inactive
same,outcome,[9],inactive
same,outcome,[10],inactive
same,"activity change, negative = inhibition",[1]; at 25.7 µM (top of the series),-1.28% (inactive)
same,"activity change, negative = inhibition",[1]; at 57.5 µM (top of the series),7.55% (inactive) and -0.1% (inactive)
same,max response,[1]; [11],4.02% and 17.6% and 11.3%
same,max response,[1]; [12],2.91% and 27.7% and 12.4%
CC(CCc1ccc(O)cc1)NCCc1ccc(O)c(O)c1 (stereo not given),outcome,[10],inactive
Nc1nnc(-c2cccc(Cl)c2Cl)c(N)n1,outcome,[9],inactive
same,outcome,[10],inactive
same,"activity change, negative = inhibition",[1]; at 57.5 µM (top of the series),1.91% (inactive)
same,max response,[1]; [11],18.9%
same,max response,[1]; [12],20.6%
COc1ccc(C2CNC(=O)C2)cc1OC1CCCC1 (stereo not given),outcome,[7],inactive
same,outcome,[9],inactive
same,outcome,[10],inactive
CCOC(=O)Nc1ccc(NCc2ccc(F)cc2)nc1N,outcome,[9],inactive
same,outcome,[10],inactive
CC1COc2c(N3CCN(C)CC3)c(F)cc3c(=O)c(C(=O)O)cn1c23 (stereo not given),outcome,[10],inactive
same,"activity change, negative = inhibition",[1]; at 57.5 µM (top of the series),6.1% (inactive) and 7.75% (inactive)
same,max response,[1]; [11],10.5% and 11.1%
same,max response,[1]; [12],20.7% and 20.3%
CN1CCN2c3ccccc3Cc3ccccc3C2C1 (stereo not given),"activity change, negative = inhibition",[1]; at 57.5 µM (top of the series),3.41% (inactive)
same,max response,[1]; [11],10.1%
same,max response,[1]; [12],10.4%
